Results from ChEMBL document CHEMBL4513216, “Probing the Open Global Health Chemical Diversity Library for Multistage-Active Starting Points for Next-Generation Antimalarials” (ACS Infect Dis, 2020).
Screen size: about 68,000 compounds; about 2,700 (4%) showed an effect of 50% or more. The sample as a whole holds a higher share of strong results than the screen did.

What follows are molecules tested on Plasmodium berghei (assay: Screen against P. berghei liver stage (PbLuc), transformed with Luciferase, at 2uM). Conditions: tested at 2 uM.
Type: functional, HepG2

Compared with CCOC(=O)c1sc2ccsc2c1CNC(=O)CCOC, CCc1nnsc1C(=O)NCc1c(C)nn(CCOC)c1C is lower in INHIBITION: 27.47% for the first, 24.05% for the second.

Going from N#CCCCOc1cccnc1NC(=O)CCC1CCCC1 to CC(C#N)(NC(=O)COc1ccccc1Br)C1CC1 (stereo not given), the INHIBITION rises from -54.22% to 8.78%.

First: Cc1nccn1-c1ccc(=O)n(CCNC(=O)c2ccncc2)n1
Second: Cc1ccc(NC(=O)c2ccc(=O)n(CC(=O)Nc3nccs3)n2)cc1
The INHIBITION of the first is lower: -45.03% for the first, -20.78% for the second.

First: CN1CCCCc2c1nc1c(c2N)CCCC1
Second: Cc1cc(C(=O)N2CCc3nc(N4CCCC4)nc(C)c3CC2)c(C)o1
The INHIBITION of the first is lower: 14.11% for the first, 22.96% for the second.

Going from CC(O)c1cnn(-c2ccccc2)c1 (stereo not given) to Cc1nc(N)cc(C2CCN2CCOc2ccccc2)n1 (stereo not given), the INHIBITION falls from 23.06% to -43.34%.

Going from COCCN1C[C@H]2CN(C(=O)c3ccc4c(c3)OCO4)CCN2C1=O to NC(=O)C1CCN(C(=O)NCc2ccc3c(c2)OCCO3)CC1, the INHIBITION rises from -2.66% to 42.17%.

Going from CC(C)C1CCCN1C(=O)c1ccc(-n2ncc(C#N)c2N)cc1 (stereo not given) to CCNC(=O)C1CCN(Cc2ccc(C(=O)Nc3cnns3)cc2)C1 (stereo not given), the INHIBITION rises from -36.67% to 29.78%.

Going from Cc1cc(-c2nn(C)c(Cl)c2CN2CCCCC(N)C2)no1 (stereo not given) to Cc1cc(-c2nn(C)c(Cl)c2CN2CC[C@H](CO)[C@@H](O)C2)no1, the INHIBITION falls from 51.81% to -5.87%.

Going from Cc1cc(C)n(C2CCN(Cc3c(-c4cc(C)on4)nn(C)c3Cl)C2)n1 (stereo not given) to Cc1noc(C2CCN(Cn3cc(Cl)cn3)CC2)n1, the INHIBITION falls from -11.77% to -16.03%.

Going from CN1CCN(Cc2ccc(-c3ccc(-c4ccn[nH]4)cc3)nc2)CC1 to CN1CCCN(c2ccc(F)cc2CNC(=O)c2ccsc2)CC1, the INHIBITION rises from -35.16% to 31.05%.

Going from CC(=O)Nc1nc(COc2nc(C)no2)cs1 to Cc1cccc(-c2nc(C)nn2CC(=O)NC2CCCC2)c1, the INHIBITION rises from -4.89% to 25.74%.

Going from CCC[C@@H]1CN(Cc2c[nH]c(CC3CCCC3)n2)C[C@H]1C(=O)O to O=C(O)[C@@H]1CN(Cc2c[nH]c(CC3CCCC3)n2)C[C@H]1c1ccncc1, the INHIBITION rises from 5.93% to 25.35%.

Compared with O=C(O)[C@@H]1CN(Cc2c[nH]c(CC3CCCC3)n2)C[C@H]1c1ccccn1, Cc1ccc(NC(=O)c2ccc(=O)n(CC(=O)NC3CCCC3)n2)cc1 is lower in INHIBITION: 50.86% for the first, 50.2% for the second.

Compared with CCOCC1CN(C(=O)c2ccco2)Cc2cnn(CC)c21 (stereo not given), CCN1CC(COC(=O)c2cc(C)nn2CC)CC1=O (stereo not given) is lower in INHIBITION: 16.87% for the first, 3.46% for the second.

First: Cc1ccsc1C(O)CNC(=O)Cc1ccc(S(=O)(=O)C(C)C)cc1 (stereo not given)
Second: Cc1ccsc1C(O)CNC(=O)Cc1ccc(F)cc1 (stereo not given)
The INHIBITION of the first is lower: 16.03% for the first, 33.35% for the second.

First: COc1ccc(CC(=O)NCC(O)c2sccc2C)cc1OC (stereo not given)
Second: CCC(C)c1cc(C(=O)N(CC(=O)NC)c2cccc(F)c2)on1 (stereo not given)
The INHIBITION of the first is higher: 55.52% for the first, -7.58% for the second.

Going from CCCn1nc(C)c(CNC(=O)c2snnc2C)c1C to CCCOc1cc(CNC(=O)Nc2ccc(C)cc2)ccn1, the INHIBITION falls from 32.26% to 5.88%.

Going from Cn1nc(C2CCCN2)c2c(C(=O)NC3CC3)cc(C3CC3)nc21 (stereo not given) to COc1ccc2c(C)c(C(=O)NC3CCOCC3)oc2c1, the INHIBITION falls from 11.43% to -8.3%.

Going from Cc1ccoc1C1=NNC(=CN2CCCC(Cn3cncn3)C2)O1 (stereo not given) to Cc1ccoc1C1=NNC(=CN2CCOC(Cn3cccn3)C2)O1 (stereo not given), the INHIBITION rises from 3.9% to 60.64%.

First: Cc1ccoc1C1=NNC(=CN2CCn3c(C)nnc3C2)O1
Second: CCc1nnc2n1CCN(C=C1NN=C(c3occc3C)O1)C2
The INHIBITION of the first is higher: -9.22% for the first, -27.57% for the second.

First: Cc1cnn(CC2CN(C=C3NN=C(c4occc4C)O3)CCO2)c1 (stereo not given)
Second: Cc1ccoc1C1=NNC(=CN2CCn3c(nnc3C(C)C)C2)O1
The INHIBITION of the first is lower: -32.2% for the first, 83.22% for the second.

Going from C[C@H]1C[C@H]2CN(S(=O)(=O)c3ccc(F)cc3)CC[C@H]2O1 to Cc1csc([C@@H]2C[C@H]3CN(c4ncc(F)cn4)C[C@H]3O2)n1, the INHIBITION falls from 47.42% to 19.01%.

Compared with Cc1nc(N2CCOc3ccc(CO)cc3C2)c2nc(C)oc2n1, COc1ccc2c(C)c(C(=O)NCC3CN(S(C)(=O)=O)CCO3)oc2c1 (stereo not given) is higher in INHIBITION: 34.52% for the first, 60.71% for the second.

Going from CC(C)OCCC(=O)NCCC(=O)N1CCN(c2ccccn2)CC1 to CC(=O)N1CCN(C(=O)C2CCN(c3cccnn3)C2)CC1 (stereo not given), the INHIBITION rises from -8.63% to -4.8%.

First: CN1CCN(C(=O)C2CCN(c3cccnn3)C2)CC1 (stereo not given)
Second: CN1CCN(C(=O)C2CCCN(c3cccnn3)C2)CC1 (stereo not given)
The INHIBITION of the first is lower: 33.64% for the first, 59.49% for the second.

Compared with CN1CCC(C(=O)N2CCCN(c3cccnn3)CC2)C1 (stereo not given), CN1CCN(C(=O)C2CCN(c3cccnn3)CC2)CC1 is higher in INHIBITION: 45.48% for the first, 54.49% for the second.

Compared with O=C(C1CCN(c2cccnn2)C1)N1CCOCC1 (stereo not given), O=C([C@H]1C[C@H]2OCC[C@H]2N(CCc2ccccc2)C1)N1CCCCO1 is lower in INHIBITION: 42.48% for the first, -10.8% for the second.

Compared with Cc1cc(C(=O)N2CCN(C(=O)CC(C)C)[C@@H]3CS(=O)(=O)C[C@@H]32)no1, COc1ccc(CN2CCO[C@@H]3C[C@@H](C(=O)NC(C)C)C[C@H]32)cc1 is higher in INHIBITION: -57.02% for the first, 3.72% for the second.

First: COc1ccc2c(C)c(C(=O)NC3CCN(S(C)(=O)=O)CC3)oc2c1
Second: COc1cc2[nH]c(=O)c(CN3CCC[C@H]3CO)cc2c(OC)c1OC
The INHIBITION of the first is lower: 11.9% for the first, 63.1% for the second.

Going from CC(C)CN1C[C@H](COCc2ccccc2)Oc2ncccc2C1=O to O=C(CN1CCN(c2ccnc3c(F)ccc(F)c23)CC1)N1CCCC1, the INHIBITION falls from 37.74% to 3.01%.

Going from COc1cc2[nH]c(=O)c(CN3CCCC3C)cc2c(OC)c1OC (stereo not given) to COc1cc2[nH]c(=O)c(CN3CCC[C@@H]3C(N)=O)cc2c(OC)c1OC, the INHIBITION falls from -5.51% to -30.15%.

First: CCCc1cc(CN(C)C2CCSCC2)n[nH]1
Second: CCCc1cc(CN(C)C2CSCCSC2)n[nH]1
The INHIBITION of the first is higher: 36.28% for the first, -71.03% for the second.

For CCCc1cc(CN(C)C2CC(C)(C)NC(C)(C)C2)n[nH]1, the INHIBITION was 62.51%.
